Bioassay records: PubChem, several laboratories
CCHFV vOTU inh = blocks the CCHF virus ovarian tumor domain protease; CCHFV vOTU protease, Pep-AMC fluorescence; inhibition, % at 11.5 µM; 370,000 compounds, 0.55% hits; AID 651958; in the data active = inhibition above about 30%; also: 0% = vehicle wells with enzyme and 100% = no enzyme wells
BoNT-A LC inh2 = inhibitors of Botulinum neurotoxin A light chain protease; multiplex microsphere protease substrate cleavage, flow cytometry; inhibition, % at 10 µM; 360,000 compounds, 0.17% hits; AID 588499; in the data active = inhibition above about 30%; inconclusive = no clear call, values can overlap the other calls; also: plate controls were buffer without enzyme for full effect and enzyme alone for no effect
3CLpro inhibitor = SARS-CoV 3CLpro protease inhibition. P0C6X7. recombinant SARS-CoV 3CLpro, quenched FRET peptide cleavage. inhibition, % at 6 µM. 290,000 compounds, 0.14% hits. AID 1706; in the data active = inhibition above about 12%
Bead autofluor = compound fluorescence in toxin protease inhibitor counterscreen; compound autofluorescence counterscreen, microsphere flow cytometry; hits give high values; fluorescence intensity (test concentration not listed); 360,000 compounds, 3.1% hits; in the data active = fluorescence intensity above about 16000; inconclusive = no clear call, values can overlap the other calls
BoNT-F LC inh = blocks Botulinum neurotoxin F light chain protease | inhibition, % at 10 µM | 360,000 compounds, 0.22% hits | AID 588497 | Multiplex microsphere protease cleavage assay, flow cytometry; in the data active = inhibition above about 35%, passing the limit was not always enough; inconclusive = no clear call, values can overlap the other calls; also: plate controls were buffer without enzyme for full effect and enzyme alone for no effect
Anthrax LF inh2 = blocks Bacillus anthracis lethal factor protease | P15917 | multiplex microsphere protease cleavage assay, LF | inhibition, % at 10 µM | 360,000 compounds, 0.12% hits; in the data active = inhibition above about 30%; inconclusive = no clear call, values can overlap the other calls; also: plate controls were buffer without enzyme for full effect and enzyme alone for no effect
BoNTA LC inh 1 = BoNT/A light chain protease inhibition. shares compounds with BoNT-F LC inh. multiplex microsphere protease assay, flow cytometry. inhibition, % at 10 µM. 720 compounds, 3% hits; in the data active = inhibition above about 32%
BoNT-F LC CP1 = inhibitors of Botulinum neurotoxin F light chain protease; shares compounds with BoNT-F LC inh; multiplex microsphere protease cleavage assay, flow cytometry; inhibition, % at 10 µM; 720 tested, under 10 active
Anthrax LF CP1 = blocks anthrax lethal factor protease. shares compounds with BoNT-F LC inh. multiplex microsphere protease cleavage assay, LF. inhibition, % at 10 µM. 720 tested, under 10 active
An asterisk follows results filed as active; ? = inconclusive; nt = no result shown. Compounds with a hit are over-represented: about 3.9% of the library has one in this group of screens. Unless noted, no rule for the calls is given here.

SMILES	CCHFV vOTU inh	BoNT-A LC inh2	3CLpro inhibitor	Bead autofluor	BoNT-F LC inh	Anthrax LF inh2	BoNTA LC inh 1	BoNT-F LC CP1	Anthrax LF CP1
c1ccc(-c2ncc3ccccn23)cc1	-22	2	-6	5898	-2	-1	0	-7	1
O=C(CCCc1nc2ccccc2s1)NCc1ccc(F)cc1	-18	3	-2	1938	40*	0	0	-3	-4
Cc1ccc(CNC(=O)OC(C)(C)C)c(/C=C/S(=O)(=O)NC2CCCC2)c1	16	nt	nt	nt	nt	nt	nt	nt	nt
Clc1ccccc1-c1nnc2n1CCCCC2	-13	-10	2	3259	-17	37*	0	5	2
COc1ccc(OC)c(NC(=O)CC2SC(=Nc3ccccc3)N(CCc3ccccn3)C2=O)c1 (stereo not drawn)	3	1	3	2027	-4	-1	nt	nt	nt
COc1ccc2[nH]c(C(=O)Nc3cccc(C)n3)cc2c1	-9	0	0	3916	?	7	nt	nt	nt
Cc1cccc(N(Cc2ccccc2)C(=O)CN2C(=O)NC3(CCCCC3C)C2=O)c1 (stereo not drawn)	9	0	nt	4100	-2	-12	nt	nt	nt
CC(C)NC(=O)C1(c2ccccc2)CCOCC1	-6	1	-4	2499	0	-5	nt	nt	nt
O=C(CC1SC2=NCCN2C1=O)Nc1ccccc1 (stereo not drawn)	-3	0	1	5735	1	-1	nt	nt	nt
Cc1ccc(NC(=O)CN(C)C(=O)c2ccccc2OCc2c(C)noc2C)cc1	4	89*	nt	?	?	?	0	0	-2
COc1ccc(C(=O)NCc2ccc3[nH]c(C)cc3c2)cc1OC	1	65*	1	3032	-45	-4	0	-4	3
CN(C)c1nc(Nc2ccc(F)cc2)nc(Oc2ccc(F)cc2)n1	0	57*	5	1636	-254	-90	-1	-4	-1
O=C(COc1ccccc1)N(Cc1nnc(-c2ccccc2Cl)o1)C1CC1	9	12	nt	5742	37*	0	1	-6	4
Cc1onc(-c2ccccc2Cl)c1C(=O)Nc1ccc2c(c1)OCO2	7	0	-1	?	-6	-2	nt	nt	nt
CCN1CCN(CC(O)COc2ccc(Cl)cc2)CC1 (stereo not drawn)	7	0	0	2441	6	1	nt	nt	nt
CC(=O)Nc1ccc(NC(=O)c2sc(-c3ccccc3)nc2C)cc1	12	-3	-4	3706	43*	22	1	-2	0
O=C(CCN1CCOCC1)c1ccc(Br)cc1	-8	6	5	4225	40*	-4	0	-5	-1
Cc1ccc2cccc(OCc3ccc(Br)cc3)c2n1	14	0	-2	3567	39*	-6	0	-8	4
CCn1c(O)c(/C=N/N=C2CCCCC2)c2cc(C3=NNC(=O)CC3)ccc21	-6	0	-3	5560	-12	-8	nt	nt	nt
COc1ccc(N=c2oc3c(OC)cccc3cc2C(=O)NCc2ccco2)c(OC)c1	nt	3	1	21143*	2	-11	nt	nt	nt
c1ccc(Cn2c(CN3CCCC3)nc3ccccc32)cc1	2	3	-2	6747	34	-2	-1	0	2
O=C1CN(Cc2ccccc2)CC(=O)N1	-15	-2	nt	3950	46*	-1	-1	-2	0
O=C(c1ccccc1)c1ccc(NCCCn2ccnc2)c([N+](=O)[O-])c1	3	2	-5	3594	-2	-5	nt	nt	nt
CCCCN1C(=S)NC[C@@H]1Cc1ccccc1	14	-1	-3	3939	3	-4	nt	nt	nt
Cc1cccc(S(=O)(=O)c2c(N)n(/N=C/c3cccnc3)c3nc4ccccc4nc23)c1	-9	0	4	5409	-2	2	nt	nt	nt
